Data published in PubChem BioAssay (NCATS).
Results filed as inconclusive are left out. A call without a number means that no potency is given here. Calls of active or inactive are those of the source. Calls follow the shape of the dose curve; as a rule, active = well fitted inhibition curve with a large enough effect; inconclusive = small, poorly fitted or top-dose-only effect; inactive = no such curve, though single readings can be large or run the other way.

What follows are molecules tested on Zika virus NS2B-NS3 protease (unlinked complex) (assay: Primary screen GU Rhodamine qHTS for Zika virus inhibitors: Unlinked NS2B-NS3 protease assay (AID 1347159; also: nearly all actives have a fitted effect of over 60% in size)). Conditions: Recombinant ZIKV NS2B-NS3 protease, Rhodamine110 substrate fluorescence; series mostly up to 107 µM.
In short: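 A qHTS format was used, with compound concentrations ranging up to 114 microM. Each compound was preincubated with 25 nM NS2B-NS3 protease, and the substrate was then added at 1.5 microM. Curves were fitted with a 4-parameter Hill model.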
For `COc1ccc2c(c1)N1C(=O)C[C@@]34C=CC[N@+]5([O-])CC[C@H]2[C@H](CC3)[C@@]145`, the Potency was “inactive”. In the case of `OC[C@H]1O[C@@H](OCc2ccccc2)[C@H](O[C@@H]2OC[C@@H](O)[C@H](O)[C@H]2O)[C@@H](O)[C@@H]1O`, the Potency is reported as “inactive”. `Cc1cn(C[C@H](N)C(=O)O)c(=O)n(Cc2ccsc2C(=O)O)c1=O` was tested, and the Potency was “inactive”. With `C=C(C)C(O)COc1ccc(CC(=O)O)cc1` (configuration not stated) the Potency was “inactive”. With `OC[C@H]1O[C@@H](OC[C@H]2O[C@@H](OCc3ccccc3)[C@H](O)[C@@H](O)[C@@H]2O)[C@H](O)[C@@H](O)[C@@H]1O` the Potency was “inactive”. In the case of `C[C@@H]1CC2OC(=O)C3=C2C(CCC3O)[C@@]12C[C@@H](c1ccoc1)OC2=O` (some centres not stated), the Potency is reported as “inactive”. `COc1ccnc(CCc2nc3ncccc3[nH]2)c1` was tested, and the Potency was “inactive”. With `O=C(O)/C=C/c1ccc(O[C@@H]2O[C@H](CO)[C@@H](O)[C@H](O)[C@H]2O)cc1` the Potency was “inactive”. In the case of `C=C(CO)C(=O)O[C@H]1C[C@@]23O[C@@H]2CC/C(=C/[C@H]2OC(=O)C(=C)[C@H]12)CO[C@H]3O`, the Potency is reported as “inactive”. In the case of `C[C@H]1CC(=O)C2=C(C1)C(O)C(O)[C@@]1(O)[C@H]2C(=O)c2cccc(O)c2[C@@H]1O` (some centres not stated), the Potency is reported as “inactive”. In the case of `C[C@@H]1O[C@@H](O[C@H]2[C@H](O)[C@@H](O)[C@H](OC[C@H]3O[C@@H](OC(=O)[C@]45CCC(C)(C)C[C@H]4C4=CCC6[C@@]7(C)C[C@@H](O)[C@H](O)[C@@](C)(CO)C7[C@H](O)C[C@@]6(C)[C@]4(C)CC5)[C@H](O)[C@@H](O)[C@@H]3O)O[C@@H]2CO)[C@H](O)[C@H](O)[C@H]1O` (some centres not stated), the Potency is reported as “inactive”. `CC1(C(=O)O)CC[C@]2(C(=O)OC3OC(CO)C(O)C(O)C3O)CC[C@]3(C)C(=CCC4[C@@]5(C)CC[C@H](OC6OCC(O)C(O)C6OC6OC(CO)C(O)C(O)C6O)C(C)(C)C5CC[C@]43C)C2C1` (some centres not stated) was tested, and the Potency was “inactive”. With `COC1OC(=O)C2=C1C1(C)CCCC(C)(C)C1CC2O` (configuration not stated) the Potency was “inactive”. `CC1=C(CO)C2(C)CCCC(C)(C)C2C(O)C1O` (configuration not stated) was tested, and the Potency was “inactive”. With `COc1cccc(CN(C(=O)CC(C)(C)C)C2CC(C(=O)N3CCNCC3)N(Cc3ccc4c(c3)OCO4)C2)c1` (configuration not stated) the Potency was “inactive”. For `O=C(/C=C/c1ccc(O)cc1)OC[C@H]1O[C@H](O[C@@]2(CO)O[C@@H](CO)[C@H](O)[C@H]2O)[C@H](O)[C@@H](O)[C@@H]1O`, the Potency was “inactive”. For `C#CCCCn1cc(-c2cccc3c2N[C@@H](C)CC(=O)N3)cn1`, the Potency was “inactive”. In the case of `COc1cccc(Cn2ncc3c4sc(S(C)=O)cc4n(C)c3c2=O)c1` (configuration not stated), the Potency is reported as “inactive”.

These molecules were tested on Zika virus NS2B-NS3 protease (linked construct) (assay: Primary screen NINDS Rhodamine qHTS for Zika virus inhibitors (AID 1347160; also: nearly all actives have a fitted effect of over 55% in size)). Conditions: purified NS2B-NS3 protease, Rhodamine110 substrate fluorescence; series mostly up to 33.1 µM.
In short: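 Kinetic fluorescence (Ex 480 nm, Em 540 nm) over 15 min with 1.5 microM Rhodamine110 peptide and 25 nM linked protease.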
`O=C(NCCN1CCCC1)c1cc(-c2ccc(CN3CCOCC3)cc2)nc2ccc(F)cc12` was tested, and the Potency was “inactive”. For `CC(C)NC(=O)c1ccc(C#Cc2ccncc2)cn1`, the Potency was “inactive”. In the case of `CC(C)=CCC/C(C)=C/CO[C@@H]1O[C@H](CO[C@@H]2OC[C@](O)(CO)[C@H]2O)[C@@H](O)[C@H](O)[C@H]1O`, the Potency is reported as “inactive”. With `CC1=C(C(=O)OC2OC(COC3OC(CO)C(O)C(O)C3O)C(O)C(O)C2O)C(C)(C)CCC1` (configuration not stated) the Potency was “inactive”. For `CC1(C)CC[C@]2(C(=O)O[C@@H]3O[C@H](CO)[C@@H](O)[C@H](O)[C@H]3O)CC[C@]3(C)C(=CCC4[C@@]5(C)CC[C@H](O[C@@H]6O[C@H](C(=O)O)[C@@H](O[C@@H]7O[C@H](CO)[C@@H](O)[C@H](O)[C@H]7O)[C@H](O)[C@H]6O)C(C)(C)C5CC[C@]43C)C2C1` (some centres not stated), the Potency was “inactive”. With `N#Cc1ccc(C2CCCc3cncn32)cc1` (configuration not stated) the Potency was “inactive”. `NC(N)=NCCC[C@H](NC(=O)c1sccc1NS(=O)(=O)c1cccc2nsnc12)C(=O)O` was tested, and the Potency was “inactive”. With `O=C(c1c2ccccc2cc2ccccc12)N1CCC(N2CCC[C@@H](C(=O)N3CCOCC3)C2)CC1` the Potency was “inactive”. With `Cc1oc(S(=O)(=O)N2CCCCC2)cc1NC(=O)Nc1ccccc1` the Potency was “inactive”. In the case of `CC1=CC(=O)[C@]2(O[C@@H]3O[C@@H](C)[C@H](O)[C@@H](O)[C@H]3O)C=CO[C@@H](O[C@@H]3O[C@H](CO)[C@@H](O)[C@H](O)[C@H]3O)[C@H]12`, the Potency is reported as “inactive”. With `CC1CC(O)/C=C/C(O)/C=C\C(=O)O1` (configuration not stated) the Potency was “inactive”. In the case of `C=C1[C@H](OC(C)=O)[C@H]2[C@@H](OC(C)=O)C(C)C[C@]2(OC(C)=O)C(=O)[C@H](C)/C=C/C(C)(C)C(=O)[C@H](OC(=O)C(C)C)[C@H]1OC(C)=O` (some centres not stated), the Potency is reported as “inactive”. In the case of `COC(=O)C[C@@H]1C(C(=O)O)=CO[C@@H](O[C@@H]2O[C@H](CO)[C@@H](O)[C@H](O)[C@H]2O)/C1=C\COC(=O)/C=C/c1ccc(O)c(OC)c1`, the Potency is reported as “inactive”. `CC(C)C1(O)NC(=O)C(CC2(O)c3ccccc3N3C(=O)C(C)(C)NC32)n2c1nc1ccccc1c2=O` (configuration not stated) was tested, and the Potency was “inactive”. `CC(C)=CCC/C(C)=C/CO[C@@H]1O[C@H](CO[C@@H]2O[C@@H](CO)[C@H](O)[C@H]2O)[C@@H](O)[C@H](O)[C@H]1O` was tested, and the Potency was “inactive”. For `CCC12CCCN3CCc4c(n(c5ccccc45)C(O)C1)C32` (configuration not stated), the Potency was “inactive”. For `COC(=O)C1=COC(O[C@@H]2O[C@H](CO)[C@@H](O)[C@H](O)[C@H]2O)/C(=C\COC(=O)/C=C/c2ccccc2)C1CC(=O)OCCc1ccc(O)cc1` (some centres not stated), the Potency was “inactive”. `CC1=C2CC(C)(C)CC2C(O)C2=C(C1)C(=O)OC2O` (configuration not stated) was tested, and the Potency was “inactive”. For `COc1ccnc2[nH]cc(C(=O)C(=O)N3CCN(C(=O)c4ccccc4)CC3C)c12` (configuration not stated), the Potency was “inactive”. In the case of `C=C1[C@H](OC(C)=O)[C@H]2[C@@H](OC(=O)c3ccccc3)[C@@H](C)C[C@]2(O)[C@@H](OC(C)=O)[C@H](C)/C=C/C(C)(C)C(=O)[C@H](OC(C)=O)[C@H]1OC(C)=O`, the Potency is reported as “inactive”. With `C[C@]1(OC(=O)/C=C\c2ccc(O)cc2)C[C@@H](O)[C@]2(O)C=CO[C@@H](O[C@@H]3O[C@H](CO)[C@@H](O)[C@H](O)[C@H]3O)C12` (some centres not stated) the Potency was “inactive”. In the case of `COc1ccc2c(c1)N1C(=O)C[C@@]34C=CC[N@+]5([O-])CC[C@H]2[C@H](CC3)[C@@]145`, the Potency is reported as “inactive”. `OC[C@H]1O[C@@H](OCc2ccccc2)[C@H](O[C@@H]2OC[C@@H](O)[C@H](O)[C@H]2O)[C@@H](O)[C@@H]1O` was tested, and the Potency was “inactive”. `Cc1cn(C[C@H](N)C(=O)O)c(=O)n(Cc2ccsc2C(=O)O)c1=O` was tested, and the Potency was “inactive”. For `C=C(C)C(O)COc1ccc(CC(=O)O)cc1` (configuration not stated), the Potency was “inactive”. In the case of `OC[C@H]1O[C@@H](OC[C@H]2O[C@@H](OCc3ccccc3)[C@H](O)[C@@H](O)[C@@H]2O)[C@H](O)[C@@H](O)[C@@H]1O`, the Potency is reported as “inactive”. For `C[C@@H]1CC2OC(=O)C3=C2C(CCC3O)[C@@]12C[C@@H](c1ccoc1)OC2=O` (some centres not stated), the Potency was “inactive”. `COc1ccnc(CCc2nc3ncccc3[nH]2)c1` was tested, and the Potency was “inactive”. `O=C(O)/C=C/c1ccc(O[C@@H]2O[C@H](CO)[C@@H](O)[C@H](O)[C@H]2O)cc1` was tested, and the Potency was “inactive”. For `C=C(CO)C(=O)O[C@H]1C[C@@]23O[C@@H]2CC/C(=C/[C@H]2OC(=O)C(=C)[C@H]12)CO[C@H]3O`, the Potency was “inactive”. `C[C@H]1CC(=O)C2=C(C1)C(O)C(O)[C@@]1(O)[C@H]2C(=O)c2cccc(O)c2[C@@H]1O` (some centres not stated) was tested, and the Potency was “inactive”. With `C[C@@H]1O[C@@H](O[C@H]2[C@H](O)[C@@H](O)[C@H](OC[C@H]3O[C@@H](OC(=O)[C@]45CCC(C)(C)C[C@H]4C4=CCC6[C@@]7(C)C[C@@H](O)[C@H](O)[C@@](C)(CO)C7[C@H](O)C[C@@]6(C)[C@]4(C)CC5)[C@H](O)[C@@H](O)[C@@H]3O)O[C@@H]2CO)[C@H](O)[C@H](O)[C@H]1O` (some centres not stated) the Potency was “inactive”. With `CC1(C(=O)O)CC[C@]2(C(=O)OC3OC(CO)C(O)C(O)C3O)CC[C@]3(C)C(=CCC4[C@@]5(C)CC[C@H](OC6OCC(O)C(O)C6OC6OC(CO)C(O)C(O)C6O)C(C)(C)C5CC[C@]43C)C2C1` (some centres not stated) the Potency was “inactive”. For `COC1OC(=O)C2=C1C1(C)CCCC(C)(C)C1CC2O` (configuration not stated), the Potency was “inactive”. With `CC1=C(CO)C2(C)CCCC(C)(C)C2C(O)C1O` (configuration not stated) the Potency was “inactive”. `COc1cccc(CN(C(=O)CC(C)(C)C)C2CC(C(=O)N3CCNCC3)N(Cc3ccc4c(c3)OCO4)C2)c1` (configuration not stated) was tested, and the Potency was “inactive”. With `O=C(/C=C/c1ccc(O)cc1)OC[C@H]1O[C@H](O[C@@]2(CO)O[C@@H](CO)[C@H](O)[C@H]2O)[C@H](O)[C@@H](O)[C@@H]1O` the Potency was “inactive”. For `C#CCCCn1cc(-c2cccc3c2N[C@@H](C)CC(=O)N3)cn1`, the Potency was “inactive”. With `COc1cccc(Cn2ncc3c4sc(S(C)=O)cc4n(C)c3c2=O)c1` (configuration not stated) the Potency was “inactive”.
